Assay outcomes as filed in PubChem BioAssay.
This excerpt belongs to a sample that is enriched for hits.
Tb PFK inh-1 = qHTS Assay to Find Inhibitors of T. brucei phosphofructokinase; T. brucei PFK, ADP-Glo luminescence; Potency, µM (top dose mostly 57.5 µM), for the others: at the highest dose activity, negative = inhibition, usual class: inhibitors; actives 0.17% (n = 330,000); AID 485367, 2010;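 also: 0% = uninhibited 1x PFK enzyme wells and -100% = no-enzyme wells; nearly all actives have a fitted effect of over 60% in size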
Target sequence (O15648 whole entry, looked up): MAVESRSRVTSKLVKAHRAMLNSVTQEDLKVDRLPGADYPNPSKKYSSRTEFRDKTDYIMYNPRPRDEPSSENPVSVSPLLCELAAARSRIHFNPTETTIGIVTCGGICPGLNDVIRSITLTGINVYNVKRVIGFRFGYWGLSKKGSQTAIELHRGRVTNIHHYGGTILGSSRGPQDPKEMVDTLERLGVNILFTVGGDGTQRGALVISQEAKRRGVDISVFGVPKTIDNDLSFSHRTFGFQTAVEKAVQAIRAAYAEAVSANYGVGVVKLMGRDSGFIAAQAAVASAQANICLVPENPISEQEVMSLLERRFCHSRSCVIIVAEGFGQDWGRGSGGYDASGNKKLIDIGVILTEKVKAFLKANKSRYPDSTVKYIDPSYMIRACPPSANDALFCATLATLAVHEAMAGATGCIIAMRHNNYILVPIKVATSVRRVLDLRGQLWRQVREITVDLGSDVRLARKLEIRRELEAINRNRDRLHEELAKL
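PFK 1.25 nM, F6P 0.5 mM, ATP 0.1 mM, 0.1 M TEA pH 8.0, 5 mM MgCl2, 0.01% Tween20, 0.1% BSA; 45 min RT. ADP-Glo readout. qHTS titration up to 57 uM; curves fitted, compounds curve-classed.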
NPSR antag = qHTS Assay for Antagonists of the Neuropeptide S Receptor: cAMP Signal Transduction. AID 1461, 2008. Q6W5P4. Potency, µM (doses to about 38.3 µM), without a hit: at the highest dose activity change, negative = inhibition, most hits filed as inhibitors. actives 1% (n = 220,000). CHO-NPSR cells, cAMP TR-FRET, antagonist mode; also: % is scaled to controls: 0 for no effect and ±100 for the full control effect; nearly all actives have a fitted effect of over 50% in size
IMPase Li cell = qHTS Assay for Identifying the Cell-Membrane Permeable IMPase Inhibitors: Potentiation with Lithium; CHO-M1 cells, IP1 TR-FRET (IP-One), carbachol + lithium; Potency, µM (titrated, usually from 59.4 µM), for inactives: top-dose activity, negative = IMPase inhibition, actives largely listed as inhibitors; actives 0.35% (n = 210,000);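 also: IP1 builds up when IMPase is blocked and the TR-FRET signal falls; plate controls were basal vehicle for no effect and high inhibitor control for full effect; nearly all actives have a fitted effect of over 50% in size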
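Readout is a homogeneous TR-FRET IP1 immunoassay (Ex 320, Em 665 and 620), where raised cytosolic IP1 lowers signal. Cells were CHO-M1 treated 30 min at 37C with test compounds plus a little lithium; AC50 values came from Hill-equation fitting.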
RGS12 GoLoco inh = qHTS Assay for Inhibitors of RGS12 GoLoco Motif Activity (Red Fluorophore); AID 880, 2007; Potency, µM (doses to about 61.6 µM), for inactives: top-dose activity, negative = inhibition, hits mostly inhibitors; actives 0.44% (n = 230,000); Gai1:RGS12 GoLoco peptide FP, rhodamine, 10 min; Guanine nucleotide-binding protein G(i) subunit alpha-1 (Homo sapiens), P63096; active = well fitted inhibition curve with a large enough effect, not every such curve was filed as active; inactive = no such curve, though single readings can be large or run the other way; also: % is scaled to controls: 0 for no effect and ±100 for the full control effect; nearly all actives have a fitted effect of over 30% in size
MBNL1 CUG block = qHTS Assay for Inhibitors of MBNL1-poly(CUG) RNA binding | Muscleblind-like protein 1 (Homo sapiens), Q9NR56 | TR-FRET MBNL1-His/biotin-(CUG)12 binding, 665/545 ratio | Potency, µM (series often up to 57.5 µM), without a hit: top-dose activity change, negative = inhibition, most hits filed as inhibitors | actives 0.036% (n = 280,000) | AID 2675, 2010; active = well fitted inhibition curve with a large enough effect in the signal ratio, with a control signal flat, not every such curve was filed as active; inconclusive = small, poorly fitted or top-dose-only effect, or effect the other way, or a change in a side signal; inactive = no such curve, though single readings can be large or run the other way; the % refers to the signal ratio; also: % is scaled to controls: 0 for no effect and ±100 for the full control effect
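Inhibition of protein-RNA binding appears as loss of TR-FRET between terbium anti-His antibody on MBNL1-His and streptavidin-XL665 on biotin-(CUG)12. Activity is normalized to buffer-only and uninhibited-complex controls.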
Tb PFK KinaseGlo = Tb PFK orthogonal confirmatory assay using ATP depletion (Kinase-Glo Plus) as an alternative measure of Tb PFK activity: Hit Validation; AID 504636, 2011; Tb PFK enzyme, ATP depletion, Kinase-Glo Plus luminescence; Potency, µM (titrated, usually from 57.5 µM), for the others: at the highest dose inhibition; actives 47% (n = 1,100); shares compounds with Tb PFK inh-1; calls by dose curve; also: nearly all actives have a fitted effect of over 60% in size
Tb PFK inh-2 = Inhibitors of T. brucei phosphofructokinase: Hit Validation. purified T. brucei PFK, ADP-Glo luminescence, 45 min. Potency, µM (doses to about 57.5 µM), for the others: top-dose activity change, negative = inhibition, most hits filed as inhibitors. shares compounds with Tb PFK inh-1. actives 41% (n = 1,100);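 also: plate controls were full PFK enzyme control for no effect and no enzyme control for full effect; nearly all actives have a fitted effect of over 60% in size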
* hit, by the source's call; [ ] = dose if it differs, or a comment. Unless noted, calls follow the shape of the dose curve; as a rule, active = well fitted curve in the direction sought with a large enough effect; inconclusive = small, poorly fitted or top-dose-only effect, or another doubt; inactive = no such curve, though single readings can be large; an effect the other way counts as inactive or inconclusive. Potency is read from the fitted curve at half-maximal effect.

`OCCN1CCN(C(=S)c2ccc(Cl)c(Cl)c2)CC1` gave Tb PFK inh-1 19µM*, NPSR antag 11.1%[46.1 µM], IMPase Li cell 15.7%[38.3 µM], RGS12 GoLoco inh -5.3%, MBNL1 CUG block -0.2%, Tb PFK KinaseGlo 5.36µM* and Tb PFK inh-2 13.5µM*.
For CCOC(=O)C1=C(C)c2ccccc2N(C(=O)OC)C1(C)C(=O)OCC (centres undefined) the results were Tb PFK inh-1 inconclusive, IMPase Li cell 18.7%, RGS12 GoLoco inh -11.1%[88.7 µM], Tb PFK KinaseGlo 21.3µM* and Tb PFK inh-2 inconclusive.
Screening O=C(CC[N+](=O)[O-])OCC1OC(O)C(OC(=O)CC[N+](=O)[O-])[C@@H](OC(=O)CC[N+](=O)[O-])C1OC(=O)CC[N+](=O)[O-] (some centres undefined) returned IMPase Li cell -16.7% and RGS12 GoLoco inh 3.3%.
Screening O=C(O)c1ccccc1NS(=O)(=O)c1cccc(-n2sc3ccccc3c2=O)c1 returned Tb PFK inh-1 2.39µM*, MBNL1 CUG block 2.2%, Tb PFK KinaseGlo 12µM* and Tb PFK inh-2 23.9µM*.
CN(C)c1ccc(N(C)C)cc1 was read as IMPase Li cell 60.7% and RGS12 GoLoco inh 5.0%.
Screening O=C(O)[C@@H]1[C@H](C(=O)O)[C@]2(Cl)C(Cl)=C(Cl)[C@@]1(Cl)C2(Cl)Cl returned IMPase Li cell -7.2% and RGS12 GoLoco inh -9.6%[14.2 µM].
COc1cc2c(cc1OC)[C@@H]1C(=O)c3ccc4oc(C(C)C)cc4c3OC1CO2 (some centres undefined) was read as IMPase Li cell 12.0% and RGS12 GoLoco inh -8.8%.
For O=C(Cl)c1ccccc1F the results were IMPase Li cell -9.9% and RGS12 GoLoco inh 2.7%.
Screening Cc1ccc(S(=O)(=O)CNC(=S)c2ccc3ccccc3c2)cc1 returned Tb PFK inh-1 inconclusive, NPSR antag -1.0%[46.1 µM], IMPase Li cell 12.6%[38.3 µM], RGS12 GoLoco inh 8.2%, MBNL1 CUG block -5.3%, Tb PFK KinaseGlo -17.4% and Tb PFK inh-2 30.1µM*.
Screening CN1CCN(C(=S)c2ccc([N+](=O)[O-])cc2)CC1 returned Tb PFK inh-1 -5.8%, NPSR antag 12.7%, IMPase Li cell 1.4%, RGS12 GoLoco inh 8.7% and MBNL1 CUG block inconclusive.
`C=C(C)[C@]12C[C@@H](C)[C@@]34O[C@](Cc5ccccc5)(O[C@@H]1[C@@H]3C=C(COC(=O)Cc1ccc(O)c(OC)c1)C[C@]1(O)C(=O)C(C)=C[C@@H]41)O2` gave IMPase Li cell 3.6% and RGS12 GoLoco inh 13.4%.
For Cc1ccc(S(=O)(=O)N2CCN(C(=O)COC(=O)Cc3ccccc3)CC2)c(C)c1 the results were Tb PFK inh-1 -1.6%.
`COC(=O)[C@@H]1C[C@H](OC(C)=O)C(=O)[C@H]2[C@@]1(C)CC[C@H]1C(=O)O[C@H](c3ccoc3)C[C@]21C` gave IMPase Li cell 8.7% and RGS12 GoLoco inh -14.3%.
Screening O=C(COC(=O)Cc1ccc(Cl)cc1)NCc1ccco1 returned Tb PFK inh-1 inconclusive, Tb PFK KinaseGlo 8.49µM* and Tb PFK inh-2 6.75µM*.
Screening Nc1nc(N)c(Cn2ccnc2)c(=O)[nH]1 returned IMPase Li cell -1.1% and RGS12 GoLoco inh 0.4%[14.2 µM].
CC/C=C\C/C=C\C/C=C\C/C=C\C/C=C\CCCC(N)=O was read as IMPase Li cell 16.0% and RGS12 GoLoco inh 2.2%.
Screening Oc1ccc(C2C[C@H]3CC[C@@H]2C3)cc1O (some centres undefined) returned Tb PFK inh-1 inconclusive, MBNL1 CUG block -1.8%, Tb PFK KinaseGlo 12µM* and Tb PFK inh-2 13.5µM*.
`O=S(=O)(NCCO)c1cc[c]([Sb])cc1` gave IMPase Li cell 5.0% and RGS12 GoLoco inh 5.2%[14.2 µM].
For c1ccc(N=NNc2ccccc2)cc1 the results were IMPase Li cell -1.3% and RGS12 GoLoco inh 11.4%.
Screening O=C(N/N=C/c1ccncc1)c1ccc(NC(=O)c2cccc(Cl)c2)cc1 returned Tb PFK inh-1 inconclusive, NPSR antag 1.6%, IMPase Li cell -0.2%, RGS12 GoLoco inh 62.7%, MBNL1 CUG block -19.4%, Tb PFK KinaseGlo -28.3% and Tb PFK inh-2 inconclusive.
Screening Clc1ccc(C[n+]2cc(-c3ccccc3)n3c2CCC3)cc1Cl returned Tb PFK inh-1 inconclusive, NPSR antag -1.9%, IMPase Li cell 15.5%, RGS12 GoLoco inh -2.9%, MBNL1 CUG block -13.4%, Tb PFK KinaseGlo 6.75µM* and Tb PFK inh-2 10.7µM*.
For CC(C)=CCCC1(C)C=Cc2c(O)c3c(c(CC=C(C)C)c2O1)OC12C(=CC4CC1C(C)(C)OC2(C/C=C(/C)C(=O)O)C4=O)C3=O (centres undefined) the results were IMPase Li cell 25.1% and RGS12 GoLoco inh 0.4%.
COc1cc(SSc2cc(OC)cc([N+](=O)[O-])c2N)c(N)c([N+](=O)[O-])c1 was read as Tb PFK inh-1 3.38µM*, NPSR antag 3.16µM*, RGS12 GoLoco inh 10µM*, MBNL1 CUG block inconclusive, Tb PFK KinaseGlo 2.39µM* and Tb PFK inh-2 2.69µM*.
